# From ChEMBL document CHEMBL1157539, “Thousands of chemical starting points for antimalarial lead identification” (Nature, 2010)
# System: Plasmodium falciparum
# Experiment: GSK_TCMDC: Inhibition of Plasmodium falciparum Dd2 in whole red blood cells, using parasite LDH activity as an index of growth. Test compounds present at 2uM
# Format: functional
row,SMILES,Inhibition [%]
1,CC1(C)N=C(N)N=C(N)N1OCCCc1ccccc1.Cl,94
2,O=C(NCCN1CCC(NC(=O)c2ccc(-c3ccccn3)s2)CC1)c1ccc(Cl)c(Cl)c1.O=C(O)C(F)(F)F,48
3,Cc1cc(N2CCCC2=O)ccc1-c1ccc(C(=O)N2CCC(Oc3cccc(Cl)c3)CC2)cc1,98
4,O=C(/C=C/c1ccc(C(F)(F)F)cc1)NCCCCCN1CCN(C(=O)Nc2ccc(Cl)cc2)CC1,0
5,O=C(NC1CCCCN(Cc2ccccc2O)C1)c1cc(F)cc(F)c1.O=C(O)C(F)(F)F (stereo not given),52
6,COc1ccc(CNC2CCN(C)CC2)cc1-c1ccc(S(=O)(=O)NCc2ccccc2)s1.O=C(O)C(F)(F)F,100
7,Nc1nc(N)c2c(Oc3cccc4ccccc34)cccc2n1,10
8,CCN(CC)c1ccc(C(c2ccc(N(CC)CC)cc2)c2ccc([N+](=O)[O-])cc2)cc1,63
9,Cc1cccc(C(=O)NC(NC(=S)Nc2ccc([N+](=O)[O-])cc2)C(Cl)(Cl)Cl)c1 (stereo not given),66
10,CCn1ccc2c(N3CCCCS3(=O)=O)cc(C(=O)N[C@@H](Cc3ccccc3)[C@H](O)CNC3CCCCC3)cc21,98
11,Cc1cc(=O)c(-c2ccc(OCCSc3ccc(C(F)(F)F)cn3)cc2)c(C)[nH]1,96
12,CCNc1cc(C)nc(Nc2ccc(NC(=O)C3CCCC3)cc2)n1,69
13,Cc1cc(N[C@@H](CC(C)C)C(=O)NCCOc2ccccc2)nc(NCCc2ccccc2)n1.O=C(O)C(F)(F)F,29
14,CCOc1ccccc1CNc1nccc(NCc2ccccc2OC)n1,66
15,Cn1cc(CN2CCC(OC(c3ccccc3)c3ccc(Cl)cc3)CC2)cn1 (stereo not given),61
16,COc1ccc(NC(=O)/C=C/c2cc(F)cc(C(F)(F)F)c2)cc1OCCN(C(C)C)C(C)C.O=C(O)C(F)(F)F,21
17,CN(C)c1ccc(C=CC(=O)NC(=O)c2ccccc2O)cc1,97
18,CCc1nc(N)nc(N)c1-c1ccc(F)cc1,0
19,COc1cc(Cc2cnc(N)nc2N)cc(OCCCCc2nnn[nH]2)c1OC,0
20,O=C(Nc1ccc(Cl)cc1)c1cc(Cl)ccc1NC(=O)C1CCc2ccccc2O1 (stereo not given),63

row,SMILES,Inhibition [%]
1,NS(=O)(=O)c1cccc(Br)c1,0
2,O=C1C(c2ccccc2)=C(Nc2cccc(OC(F)(F)C(F)F)c2)c2ccccc21,96
3,CC(=O)c1cccc(S(=O)(=O)NCCCNc2nc3cc(C)cc(C)c3cc2C#N)c1,75
4,CC(C)CNCc1ccc(-c2cccc(CN(CCCN3CCN(C)CC3)C(=O)/C=C/c3ccccc3)c2)cc1.O=C(O)C(F)(F)F,93
5,Cc1cc(N2CCC(NS(=O)(=O)c3ccccc3)CC2)nc(Nc2cccc(C#N)c2)n1.O=C(O)C(F)(F)F,29
6,Cc1cc(F)ccc1-c1nc(NCC(O)CNCCc2ccccc2)nc2c1ccc(=O)n2-c1c(F)cccc1F.O=C(O)C(F)(F)F (stereo not given),100
7,Cl.Cl.N=C(N)c1cccc(-c2cc(-c3cccc(C(=N)N)c3)on2)c1,78
8,CCCCCCCN1CCC(NC(=O)Nc2ccnc3ccc(OC)cc23)C(C(=O)OCC)C1.O=C(O)C(=O)O (stereo not given),73
9,CC(C)NCC(O)COc1ccc(Cc2ccc(OCC(O)CNC(C)C)cc2)cc1.Cl (stereo not given),18
10,Cc1cc(OC(C)C(=O)N2CCc3ccccc32)ccc1Cl (stereo not given),54
11,CC(=O)C1=NN(c2ccc(C)cc2)C(c2cccs2)N1c1ccccc1 (stereo not given),64
12,COc1cc(Cn2ccc3c4c(N)nc(N)nc4ccc32)cc(OC)c1OC,97
13,COc1ccc(-c2cccc(NC(=O)c3ccccc3)c2)cc1CN1CCCN(C)CC1.O=C(O)C(F)(F)F,25
14,COc1ccc(-c2ccc(NC(=O)c3cccc(Cl)c3)cc2)cc1CN1CCCC1.O=C(O)C(F)(F)F,84
15,Cc1nc(C)c(-c2ccc(Oc3ccc(Cl)cc3Cl)cc2)c(O)c1Br,94
16,CN1CCC(NCc2cccc(-c3ccc(S(=O)(=O)NCCc4ccccn4)c(F)c3)c2)CC1.O=C(O)C(F)(F)F,26
17,COc1cccc(C(=O)NC(c2ccc(Cl)cc2Cl)c2cc(Cl)c3cccnc3c2O)c1 (stereo not given),76
18,CC(C)(C)c1ccc(CNCC(C)(C)c2nc(-c3ccnc(N)n3)c(-c3ccc(Cl)c(O)c3)[nH]2)cc1.Cl,54
19,Fc1ccc2[nH]c(-c3ccc(-c4ccc(CNCCc5ccncc5)cc4)cc3)nc2c1.O=C(O)C(F)(F)F,97
20,CCOC(=O)c1ccc(-c2cnc(N)c(-c3nc4cccc(C)c4[nH]3)c2)cc1,79

# System: HepG2
# Experiment: GSK_TCMDC: Percent inhibition of human HepG2 cell line. Test compounds present at 10uM.
# Format: functional
row,SMILES,Inhibition [%]
1,CC1(C)N=C(N)N=C(N)N1OCCCc1ccccc1.Cl,64
2,O=C(NCCN1CCC(NC(=O)c2ccc(-c3ccccn3)s2)CC1)c1ccc(Cl)c(Cl)c1.O=C(O)C(F)(F)F,24
3,Cc1cc(N2CCCC2=O)ccc1-c1ccc(C(=O)N2CCC(Oc3cccc(Cl)c3)CC2)cc1,34
4,O=C(/C=C/c1ccc(C(F)(F)F)cc1)NCCCCCN1CCN(C(=O)Nc2ccc(Cl)cc2)CC1,37
5,O=C(NC1CCCCN(Cc2ccccc2O)C1)c1cc(F)cc(F)c1.O=C(O)C(F)(F)F (stereo not given),7
6,COc1ccc(CNC2CCN(C)CC2)cc1-c1ccc(S(=O)(=O)NCc2ccccc2)s1.O=C(O)C(F)(F)F,62
7,Nc1nc(N)c2c(Oc3cccc4ccccc34)cccc2n1,42
8,CCN(CC)c1ccc(C(c2ccc(N(CC)CC)cc2)c2ccc([N+](=O)[O-])cc2)cc1,20
9,Cc1cccc(C(=O)NC(NC(=S)Nc2ccc([N+](=O)[O-])cc2)C(Cl)(Cl)Cl)c1 (stereo not given),14
10,CCn1ccc2c(N3CCCCS3(=O)=O)cc(C(=O)N[C@@H](Cc3ccccc3)[C@H](O)CNC3CCCCC3)cc21,1
11,Cc1cc(=O)c(-c2ccc(OCCSc3ccc(C(F)(F)F)cn3)cc2)c(C)[nH]1,2
12,CCNc1cc(C)nc(Nc2ccc(NC(=O)C3CCCC3)cc2)n1,13
13,Cc1cc(N[C@@H](CC(C)C)C(=O)NCCOc2ccccc2)nc(NCCc2ccccc2)n1.O=C(O)C(F)(F)F,13
14,CCOc1ccccc1CNc1nccc(NCc2ccccc2OC)n1,50
15,Cn1cc(CN2CCC(OC(c3ccccc3)c3ccc(Cl)cc3)CC2)cn1 (stereo not given),39
16,COc1ccc(NC(=O)/C=C/c2cc(F)cc(C(F)(F)F)c2)cc1OCCN(C(C)C)C(C)C.O=C(O)C(F)(F)F,18
17,CN(C)c1ccc(C=CC(=O)NC(=O)c2ccccc2O)cc1,6
18,CCc1nc(N)nc(N)c1-c1ccc(F)cc1,52
19,COc1cc(Cc2cnc(N)nc2N)cc(OCCCCc2nnn[nH]2)c1OC,7
20,O=C(Nc1ccc(Cl)cc1)c1cc(Cl)ccc1NC(=O)C1CCc2ccccc2O1 (stereo not given),1

row,SMILES,Inhibition [%]
1,NS(=O)(=O)c1cccc(Br)c1,0
2,O=C1C(c2ccccc2)=C(Nc2cccc(OC(F)(F)C(F)F)c2)c2ccccc21,0
3,CC(=O)c1cccc(S(=O)(=O)NCCCNc2nc3cc(C)cc(C)c3cc2C#N)c1,11
4,CC(C)CNCc1ccc(-c2cccc(CN(CCCN3CCN(C)CC3)C(=O)/C=C/c3ccccc3)c2)cc1.O=C(O)C(F)(F)F,43
5,Cc1cc(N2CCC(NS(=O)(=O)c3ccccc3)CC2)nc(Nc2cccc(C#N)c2)n1.O=C(O)C(F)(F)F,52
6,Cc1cc(F)ccc1-c1nc(NCC(O)CNCCc2ccccc2)nc2c1ccc(=O)n2-c1c(F)cccc1F.O=C(O)C(F)(F)F (stereo not given),25
7,Cl.Cl.N=C(N)c1cccc(-c2cc(-c3cccc(C(=N)N)c3)on2)c1,8
8,CCCCCCCN1CCC(NC(=O)Nc2ccnc3ccc(OC)cc23)C(C(=O)OCC)C1.O=C(O)C(=O)O (stereo not given),11
9,CC(C)NCC(O)COc1ccc(Cc2ccc(OCC(O)CNC(C)C)cc2)cc1.Cl (stereo not given),0
10,Cc1cc(OC(C)C(=O)N2CCc3ccccc32)ccc1Cl (stereo not given),20
11,CC(=O)C1=NN(c2ccc(C)cc2)C(c2cccs2)N1c1ccccc1 (stereo not given),0
12,COc1cc(Cn2ccc3c4c(N)nc(N)nc4ccc32)cc(OC)c1OC,66
13,COc1ccc(-c2cccc(NC(=O)c3ccccc3)c2)cc1CN1CCCN(C)CC1.O=C(O)C(F)(F)F,22
14,COc1ccc(-c2ccc(NC(=O)c3cccc(Cl)c3)cc2)cc1CN1CCCC1.O=C(O)C(F)(F)F,35
15,Cc1nc(C)c(-c2ccc(Oc3ccc(Cl)cc3Cl)cc2)c(O)c1Br,3
16,CN1CCC(NCc2cccc(-c3ccc(S(=O)(=O)NCCc4ccccn4)c(F)c3)c2)CC1.O=C(O)C(F)(F)F,11
17,COc1cccc(C(=O)NC(c2ccc(Cl)cc2Cl)c2cc(Cl)c3cccnc3c2O)c1 (stereo not given),37
18,CC(C)(C)c1ccc(CNCC(C)(C)c2nc(-c3ccnc(N)n3)c(-c3ccc(Cl)c(O)c3)[nH]2)cc1.Cl,28
19,Fc1ccc2[nH]c(-c3ccc(-c4ccc(CNCCc5ccncc5)cc4)cc3)nc2c1.O=C(O)C(F)(F)F,23
20,CCOC(=O)c1ccc(-c2cnc(N)c(-c3nc4cccc(C)c4[nH]3)c2)cc1,43
